An excerpt weighted towards active compounds, which were near 3.6% of everything screened.
mHTT CaM bind: disrupts binding of mutant huntingtin to calmodulin. AID 1671202. P42858. 190,000 tested, 3.6% active. AlphaScreen His-mHTT/GST-CaM binding, luminescence. inhibition, % at 15 µM
Pf apPOL inh: Pf-apPOL DNA polymerase inhibition. AID 1794808. Recombinant Pf-apPOL, molecular beacon fluorescence, 1.5 h. 210,000 tested, 0.25% active. inhibition, % at 10 µM
Large screens that a line does not name were inactive. Rule as the data show it: active = inhibition above about 50%; inactive = the rest.

COc1cc(CN2CCN(C/C=C/c3ccccc3)CC2)c([N+](=O)[O-])cc1OC	mHTT CaM bind 82.4
COc1ccc(CCNC(=O)CSc2nc3sc(C)cc3c(=O)n2C)cc1OC	none
O=C1Nc2ccc(F)cc2/C1=C/c1ccc(F)cc1	none
Cc1ccc([N+](=O)[O-])cc1NC(=O)C(=O)NCc1ccccn1	none
CN1C(=O)C2CCCCN2c2ccc(C(=O)N3CCN(c4ccc(Cl)cc4)CC3)cc21 (stereo not drawn)	mHTT CaM bind 67.8
COc1cc(OC)c(NC(=O)C2CCN(c3cc(=O)n(C)c(=O)n3C)CC2)cc1Cl	mHTT CaM bind 59
Fc1ccc2c(c1)[C@@H]1C=CC[C@@H]1[C@H](c1ccccc1Cl)N2	none (no result: Pf apPOL inh)
CCOc1ccc(CN(CCc2ccc3c(c2)OCO3)Cc2cc(OC)c(OC)c(OC)c2)cc1	none
Clc1ccc(OCCN2CCOCC2)cc1	Pf apPOL inh 82.2
COc1ccc(-c2c(Cc3ccccc3)[nH]n3c(=O)cc(-c4ccc([N+](=O)[O-])cc4)nc23)cc1	none
Oc1c(C(c2ccncc2)N2CCOCC2)ccc2cccnc12 (stereo not drawn)	mHTT CaM bind 100
O=C(Cc1c[nH]c2ccccc12)N(Cc1cccs1)C1(C(=O)NC2CCCC2)CCCCC1	none
CC1=C(C(=O)Nc2cccc(C(F)(F)F)c2)C2(CCCCCC2)OC1=O	mHTT CaM bind 98
Cc1ccc(CN2CCC(C(=O)N3CCN(c4ccccc4F)CC3)CC2)o1	none
N#CC1=C(N)C(C#N)(C#N)C(c2cccs2)C2CC(c3ccccc3)CC=C12 (stereo not drawn)	mHTT CaM bind 96
COc1ccccc1-c1cc2c(c3c1ccn3C)C1CCC2O1 (stereo not drawn)	none
N#CC(=Cc1[nH]c2ccccc2c1O)C(N)=NC1CCCCC1	mHTT CaM bind 92
COc1ccccc1N1CCN(C(=O)CCC(=O)N2CCN(c3ccccc3OC)CC2)CC1	none
CC12CCC3c4ccc(O)cc4CCC3C1CC(=Cc1ccc(Cl)cc1)C2O (stereo not drawn)	mHTT CaM bind 100.0
Cc1ccc(CNC(=O)C2CCc3nc(N4CCN(C(=O)C(C)C)CC4)sc3C2)cc1 (stereo not drawn)	none
C=CCN1C(=O)NC(c2ccc(F)cc2)C2=C1CN(C1CC1)C2=O (stereo not drawn)	none
O=C(O)c1ccc(NCc2ccc3c(c2)OCO3)cc1	none
C=CCn1c(SCC(=O)Nc2cccc(Cl)c2Cl)nc2sc(C)cc2c1=O	none
O=C(C=Cc1ccc2c(c1)OCCCO2)c1cc([N+](=O)[O-])ccc1O	none
COc1cc(O)c(C(CCN2CCN(c3ccccc3)CC2)c2cc(OC)c(OC)c(OC)c2)c(OC)c1 (stereo not drawn)	mHTT CaM bind 100
COc1ccc(NS(=O)(=O)c2cc(Br)cc3c2N(C(=O)C2CC2)CC3)cc1	none
CC1(C(=O)NCc2cccc(F)c2)CCCN(C(=O)c2c(F)cccc2F)C1 (stereo not drawn)	none
Cc1ccc(C(=O)N2CCN(S(=O)(=O)c3ccc(C)cc3)C2c2ccc(N(C)C)cc2)cc1 (stereo not drawn)	mHTT CaM bind 50.0
C=CCNC(=O)N1CCN(c2nc3c(F)cc(F)cc3s2)CC1	none
COC(=O)C(CCSC)NC(=O)c1nc(-c2ccc(C)cc2)n2c1CCCCC2 (stereo not drawn)	none
O=C(c1ccccc1)N1CCN(c2[nH]ncc2-c2ccccc2)CC1	mHTT CaM bind 77
CCn1c(C2CCN(S(=O)(=O)Cc3cccc(F)c3)C2)nc2ccncc21 (stereo not drawn)	none
Cc1cc(O)c2c(c1)OC(=Cc1cccs1)C2=O	mHTT CaM bind 58.9
O=C(c1ccoc1)N1CCC(c2nncn2-c2ccccc2)CC1	none
N#Cc1c(C(F)(F)F)cc(-c2ccccc2)nc1SCC(N)=O	Pf apPOL inh 65
O=C(O)c1ccc(N=Cc2cc(Br)ccc2O)cc1	none
Cc1cc(N2CCOCC2)nc2ccc(NC(=O)/C=C/c3ccccc3Cl)cc12	none
Cc1ccc(C(=O)N2CCC(CCNS(=O)(=O)c3cccc(Cl)c3C)CC2)cc1	mHTT CaM bind 57.0
O=C1[C@H](Cc2ccccc2)NCCCC[C@@H](c2ccc(Cl)cc2)N1Cc1ccccc1	mHTT CaM bind 91
COc1ccc(Cl)cc1N(CC(=O)Nc1cccc([N+](=O)[O-])c1)S(C)(=O)=O	none
O=C(NCc1nc(-c2cccc(Cl)c2)no1)C1CCC1	none
CCOC(=O)c1cccc(NC(=O)N2CCC3(CC2)Nc2cc(F)ccc2-n2cccc23)c1	mHTT CaM bind 68
O=C1Nc2ccccc2C12OCC(Br)([N+](=O)[O-])CO2 (stereo not drawn)	none
Cc1ccc(NC(=O)CN2CCc3ccccc3C2C(=O)N2CCC(C)CC2)cc1C (stereo not drawn)	none
Cc1nn(Cc2ccc(F)cc2)c(C)c1NC(=O)c1noc2c1CCCCC2	mHTT CaM bind 53.2
O=C(c1ccn2c(-c3ccccc3)nnc2c1)N1CCCCCC1	none
COc1ccc(Nc2nc(C(=O)Nc3ccc4c(c3)OCCO4)cs2)c(OC)c1	mHTT CaM bind 53.3
COc1ccc(-n2c(C)c3c(C)nnc(C)c3c2C)cc1OC	none
O=C(CSc1cccc2cccnc12)Nc1nc2ccccc2s1	none
N#CC1=C(N)SC(N)=C(C#N)C1c1ccccc1	none
O=C(Nc1ccc2c(c1)OCCO2)C1(O)CCCCC1	none
CN(C)c1ccc(CCCNS(=O)(=O)c2ccc(Cl)s2)cc1	mHTT CaM bind 65
Cc1ccccc1C(=O)Nc1ccc2ncnc(N3CCCCC3)c2c1	none
Oc1c(C(Nc2ccccn2)c2ccc(Cl)cc2)ccc2cccnc12 (stereo not drawn)	mHTT CaM bind 100.0
CCCOc1ccc(C=Nc2ccc(S(=O)(=O)Nc3ccccn3)cc2)cc1	none
O=C1NN(c2ccc(F)cc2)C(=O)/C1=C/c1cccc(Br)c1	mHTT CaM bind 70
c1ccc2c(CSCc3csc4ccccc34)csc2c1	none (no result: mHTT CaM bind)
COc1ccc2cc(C(=O)NC(C)=O)c(=Nc3ccc(F)cc3)oc2c1	none
Cc1noc(C)c1S(=O)(=O)N1CCC(CC(=O)NC(C)C)CC1	none
CN1CCN(Cc2ccc(-c3cccc([N+](=O)[O-])c3)o2)CC1	none
Cc1ccnc(NC(=O)Cn2cccc2-c2nc(-c3ccccc3)cs2)c1	mHTT CaM bind 54.1
Cc1cccc(CNC(=O)C2CCN(c3cncnc3N3CCCC3)CC2)c1	none
CCOc1ccc(-c2c(C#N)c(N)nc(SCC(=O)c3ccc(O)c(O)c3)c2C#N)cc1	mHTT CaM bind 69
Cn1ccc2c(-c3ccc(F)cc3F)cc3c(c21)C1CCC3C1 (stereo not drawn)	mHTT CaM bind 59
COc1ccc(NCc2ccccn2)cc1	none (no result: mHTT CaM bind)
Cc1cc(C)n(-c2ccc(=O)n(C(C)C(=O)NCCc3csc(-c4ccccc4)n3)n2)n1 (stereo not drawn)	none
CCn1ccc2oc(C)c(C(=O)NCc3cc(C)ccc3C)c2c1=O	none
N#CC1=C(N)C(C#N)(C#N)C(c2ccccc2)C2CCCC=C12 (stereo not drawn)	none
CCCCN(CC)C(=O)c1noc2c1CCCCC2	none
CSc1ccc(CNC(=O)C2CCN(c3cncnc3N3CCCCC3)CC2)cc1	none
O=C(Nc1cccc(F)c1)N1CCN(Cc2nc3cccnc3n2-c2ccccc2)CC1	none
Cc1c(Cl)cccc1NC(=O)Cn1ccc2c(=O)[nH]ccc21	none

Bioassay records: PubChem, University of Kansas High Throughput Screening Laboratory
